In the library only some 18% were active in any assay of this set; here they are far more common.
PLK1 PBD block – blocks phosphopeptide binding to human PLK1 polo-box domain; Plk1 PBD binding of FITC phosphopeptide, fluorescence polarization; Potency, µM, hits mostly inhibitors; 360,000 tested, 2.8% active; AID 720504; further: series mostly up to about 57 µM; nearly all actives have a fitted effect of over 65% in size
TDP1 cell noCPT – qHTS for Inhibitors of human tyrosyl-DNA phosphodiesterase 1 (TDP1): qHTS in cells in absence of CPT | DT40 Tdp1-/- hTDP1 cells, no CPT, ATP luminescence, 48 h | Potency, µM (doses to about 46.2 µM), actives largely listed as inhibitors | 420,000 tested, 15% active | AID 686978, 2013; further: nearly all actives have a fitted effect of over 55% in size
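Seeded 400 DT40-hTDP1 cells/well (vehicle DMSO, no 20 nM CPT); pinned compounds; ≥48 hr at 37 °C; CellTiter-Glo luminescence as viability measure.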
GCN5L2 inh – inhibitors of human GCN5L2 histone acetyltransferase | Q92830 | GCN5L2 HAT assay, ThioGlo1 CoA-SH fluorescence | Potency, µM (doses to about 58.9 µM), usual class: inhibitors | 390,000 tested, 0.21% active | AID 504327
Target sequence (Q92830 whole entry, looked up): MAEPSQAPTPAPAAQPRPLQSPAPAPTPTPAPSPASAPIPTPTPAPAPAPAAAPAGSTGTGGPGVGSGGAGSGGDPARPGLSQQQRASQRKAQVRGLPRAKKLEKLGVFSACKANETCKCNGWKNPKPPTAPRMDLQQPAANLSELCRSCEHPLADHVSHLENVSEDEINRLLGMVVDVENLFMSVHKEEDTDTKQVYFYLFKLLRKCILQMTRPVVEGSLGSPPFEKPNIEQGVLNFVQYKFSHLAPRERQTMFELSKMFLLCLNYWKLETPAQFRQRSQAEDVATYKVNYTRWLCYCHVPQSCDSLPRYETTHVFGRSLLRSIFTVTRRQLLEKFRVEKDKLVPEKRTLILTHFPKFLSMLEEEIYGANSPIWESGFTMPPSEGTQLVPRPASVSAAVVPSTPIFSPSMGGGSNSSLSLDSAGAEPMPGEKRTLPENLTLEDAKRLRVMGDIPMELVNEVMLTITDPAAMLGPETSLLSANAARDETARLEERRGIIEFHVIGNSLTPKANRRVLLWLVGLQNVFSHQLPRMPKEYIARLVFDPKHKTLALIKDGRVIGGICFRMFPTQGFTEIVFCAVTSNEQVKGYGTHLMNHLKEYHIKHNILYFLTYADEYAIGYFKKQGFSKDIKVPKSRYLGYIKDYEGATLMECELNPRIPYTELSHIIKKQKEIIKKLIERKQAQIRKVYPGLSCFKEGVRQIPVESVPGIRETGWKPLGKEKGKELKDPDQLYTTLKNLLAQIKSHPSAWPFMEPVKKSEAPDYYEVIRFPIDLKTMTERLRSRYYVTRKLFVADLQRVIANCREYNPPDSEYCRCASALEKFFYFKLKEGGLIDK
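Fluorescence readout, Ex340nm/Em540nm: ThioGlo1 (50uM final) reacts with free CoA thiol released as 20nM GCN5L2 acetylates H3(1-25) peptide (75uM) using acetyl-CoA (70uM). Compound and enzyme sat 15 min beforehand; 20 min room-temperature reaction.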
DT40 TDP1 CPT – DT40-hTDP1 cell growth loss with CPT; chicken DT40 Tdp1-/-;hTDP1 cells + 20 nM CPT, ATP luminescence, 48 h; Potency, µM (titrated, usually from 46.2 µM), actives largely listed as inhibitors; 420,000 tested, 12% active; AID 686979; further: nearly all actives have a fitted effect of over 55% in size
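Chicken DT40 Tdp1-/- cells stably complemented with human TDP1 were seeded at 400 cells/well in medium containing 20 nM camptothecin, exposed to pin-transferred compounds, and grown at 37 °C for at least 48 hr. Viability was read as ATP luminescence.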
VDR inhibitor – vitamin D3 receptor (human) inhibition. VDR-SRC2-3 peptide fluorescence polarization, 2 h. P11473. 400,000 tested, 0.93% active. Potency, µM, most hits filed as inhibitors
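FP read-out; VDR + SRC2-3 coactivator peptide; 23 nl compound by pintool; 2 h RT incubation; reagents held at 4 deg C, protected from light.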
TDP1 inh – blocks human tyrosyl-DNA phosphodiesterase 1; AID 485290; recombinant TDP1, AlphaScreen DNA substrate cleavage; 350,000 tested, 0.28% active; Potency, µM (highest dose often 130 µM), usual class: inhibitors; further: nearly all actives have a fitted effect of over 40% in size
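Steps: enzyme plus compound, 15 min RT; add biotin/phosphotyrosine-FITC oligonucleotide (15 nM final), react 5 min; add donor/acceptor beads (10 ug/ml final), 10 min; read AlphaScreen. Tdp1 at 1 nM final.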
Hits are given with their value; – = inactive; ? = inconclusive; · = no result shown; [ ] = remark or other dose. The call rests on the fitted dose curve; in most records, active means well fitted curve in the direction sought with a large enough effect; inconclusive means small, poorly fitted or top-dose-only effect, or another doubt; inactive means no such curve, though single readings can be large; an effect the other way counts as inactive or inconclusive.

SMILES	PLK1 PBD block	TDP1 cell noCPT	GCN5L2 inh	DT40 TDP1 CPT	VDR inhibitor	TDP1 inh
COc1ccc(N(CC(=O)NCc2ccccc2OC)S(=O)(=O)c2ccccc2[N+](=O)[O-])c(OC)c1	–	?	–	?	–	–
COc1ccc(OC)c(CN2C(=O)CN(S(C)(=O)=O)CC2(C)C(=O)NC(C)C)c1 (stereo not given)	–	–	·	–	·	·
N/C(=N\N=Cc1ccc2c(c1)OCO2)NN=Cc1ccc2c(c1)OCO2	–	2.3µM	·	3.3µM	–	·
Cc1ccc(C(=O)Nc2cc3cc(Cl)ccc3oc2=O)cc1	·	1.46µM	–	1.16µM	–	–[12.3 µM]
COc1ccc(CNC(=O)Cn2cc(C)c(=O)[nH]c2=O)cc1	–	–	·	–	–	·
Cc1ccc(Cn2c(=O)n(Cc3ccccc3)c(=O)c3c(C)c(C)sc32)cc1	·	–	–	–	–	–
CCCCNC(=O)C1(C)CCCCCN1Cc1cccc2c(OC)cc(C(=O)OCC)cc12 (stereo not given)	–	13µM	·	?	·	·
C=C(C)CNC(=S)N/N=C/c1c(F)cccc1F	–	16µM	–	?	–	–
CCN(C(=O)CN1C(=S)NC(C)(C)CC1C)c1ccc(C)c(C)c1 (stereo not given)	?	23µM	–	15µM	–	–
O=[N+]([O-])c1ccc(/C=N/Nc2ccnc3cc(Cl)ccc23)o1	–	16µM	–	15µM	–	·
Cc1ccc(S(=O)(=O)N2CCN(C(=O)COC(=O)/C=C/c3cccc([N+](=O)[O-])c3)CC2)c(C)c1	–	16µM	·	9.2µM	–	·
O=C(Oc1ccc(/C=N/NC(=O)c2ccccc2F)cc1)c1ccccc1	–	11.6µM	–	9.2µM	–	–
CC1CC(C)CN(CCCNC(=O)CN2C(=O)COc3ccc(S(=O)(=O)N4CCOCC4)cc32)C1 (stereo not given)	–	–	–	–	–	–
Oc1ccc2ccccc2c1/C=N/n1cnnc1	–	–	–	–	–	–
Cc1cc(C(=O)CN2C(=O)NC3(CCCCC3)C2=O)c(C)n1Cc1ccc2c(c1)OCO2	–	23µM	–	8.2µM	–	–
Cc1ccccc1C(=O)Nc1nnc(SCc2cc(=O)n3ccccc3n2)s1	·	–	–	–	–	–
CC(C)c1cc(CNC(=O)c2cc(COc3cncc(Cl)c3)on2)on1	–	18µM	–	?	–	·
COc1cc(/C=C2\SC(=O)N(CC(=O)Nc3ccc(C)cc3)C2=O)cc(Cl)c1OCC(=O)O	15µM	–	?	–	?	·
CN(C)c1ccc(-c2ccnc3c2CC(C)(C(=O)Nc2ccc(Cl)c(C(F)(F)F)c2)O3)cc1 (stereo not given)	–	5.2µM	·	?	·	·
COc1ccc(N(CC(=O)NC2CC2)S(=O)(=O)c2ccccc2)cc1	–	–	–	–	–	·
O=C(CSc1nc2ccncc2[nH]1)Nc1ccccc1C(F)(F)F	–	14.6µM	–	?	–	–
CCCCCC(=O)Nc1ccc(-c2csc(C)n2)cc1	–	–	–	–	–	–
COc1cccc(CN(C)C(=O)c2ccc(Cl)c(S(=O)(=O)N3CCCCCC3)c2)c1OC	–	?	·	?	–	·
O=S(=O)(Nn1cnnc1)c1ccccc1	–	–	–	–	–	–
Cc1ccc(OCC(=O)OCc2cc(=O)n3ccsc3n2)cc1C	·	?	–	–	–	–
SMILES	PLK1 PBD block	TDP1 cell noCPT	GCN5L2 inh	DT40 TDP1 CPT	VDR inhibitor	TDP1 inh
CC1CCCC(C)N1CCCNC(=O)c1ccc2nc(N3CCCCC3)sc2c1 (stereo not given)	–	–	–	–	–	·
CCOc1ccc(NC(=O)C(=O)NCCc2csc(-c3ccc(C)cc3)n2)cc1	·	–	–	–	–	–
Oc1ccccc1/C=N/NC(=S)NC1CC2CCC1C2 (stereo not given)	–	?	–	?	–	–
CCCCN1CC(COCc2ccccc2)Oc2ccccc2S1(=O)=O (stereo not given)	–	23.1µM	–	?	–	–
S=c1[nH]nc(C2CCCCC2)n1/N=C/c1ccc(Cl)cc1	30µM	?	–	?	–	·
O=S(=O)(c1ccc(F)cc1)N(Cc1nc(-c2ccccc2)no1)C1CCCCC1	·	16.4µM	–	?	–	–
CCOC(=O)c1cc(-c2ccccc2)n(CCCC(=O)Nc2ccc(CC)cc2)c1C	·	?	–	?	–	–
O=C(NCc1cccnc1)OC1CC2CC1[C@H]1CCCCN1C2=O (stereo not given in full)	–	–	·	–	·	·
O=S(=O)(c1ccc2c(c1)CCC2)N1CCN(c2nc(-c3ccccc3)nc3ccccc23)CC1	·	–	·	–	–	–
CCc1cnc(Nc2nc(C(N)Cc3ccc(F)cc3)cs2)nc1 (stereo not given)	–	18.4µM	·	11.6µM	·	·
CN1CC[C@H](CN2c3ccccc3Sc3ccccc32)C1	·	13µM	–	?	–	–
Cc1nn(Cc2ccccc2)c(C)c1NC(=O)CSc1nc(C2CC2)nc2c1cnn2-c1ccccc1	–	16µM	–	16µM	–	–
Cc1nn(-c2ccccc2)c(Cl)c1CN(C(=O)CCl)c1ccc(Cl)cc1	–	6.5µM	–	7.3µM	?	–
CCOC(=O)c1c(CSc2cccs2)n(C)c2cc(Br)c(O)c(CN(C)C)c12	–	18µM	–	16µM	–	–
Clc1ccccc1-c1nc(Nc2ccccc2)nc2ccc(Br)cc12	·	18.4µM	–	?	–	–[12.3 µM]
NC(=O)c1ccc(NC(=O)COC(=O)/C=C/c2ccc(Br)o2)cc1	–	–	?	–	–	5.62µM
CN(C)c1nc(NCc2ccccc2)nc(N/N=C/c2ccc(Cl)cc2Cl)n1	–	?	–	23µM	–	–
CC(C)(C)NC(=O)C(=O)NNC(=O)c1cccc(F)c1	–	–	–	–	–	–
CCOc1ccc(N2C(=O)C3C(C2=O)C3(c2ccccc2)c2ccccc2)cc1 (stereo not given)	–	?	–	18µM	–	–
COc1ccccc1C(=O)Nc1nnc(-c2ccco2)s1	–	–	–	?	–	50µM
Nc1cc(=O)[nH]c2c1CCC2	·	–	·	–	·	·

Screens: PubChem, National Center for Advancing Translational Sciences (NCATS)
